According to PubChem BioAssay AID1159580 (chemical genetic matrix, 2015):
Among all 5,500 compounds or so, about 2,000 (36%) were called active. Another 18% or so got no clear call; they are omitted. Rule as the data show it: active = normalized growth mostly below about 0.91 (no sharp cut-off); inconclusive = no clear call, values can overlap the other calls; inactive = mostly above about 0.92. The list shows a part of the results.

Experiment: chemical genetic growth profiling, strain panel (AID 1159580);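 also: tested at 20 µM; growth read once vehicle control cultures reached saturation at 30 °C; 1 = growth at the plate median or of vehicle wells; lower values mean less growth of the strain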
Conditions: S. cerevisiae deletion strains, growth OD

Measured: normalized growth

CO[C@H]1/C=C/O[C@@]2(C)Oc3c(C)c(O)c4c(O)c(c(/C=N/N5CCN(C)CC5)c(O)c4c3C2=O)NC(=O)/C(C)=C\C=C\C(C)[C@H](O)[C@@H](C)[C@@H](O)[C@@H](C)[C@@H](OC(C)=O)[C@@H]1C (stereo partly specified)
inactive: locus YJR043C, strain POL32, active compounds read low 0.998 | locus YJR066W, strain TOR1, active compounds read low 1 | locus YKL009W, strain mrt4, active compounds read low 1.02 | locus YKL068W, active compounds read low 1.01 | locus YKL085W, strain MDH1 (second series), active compounds read low 1.01 | locus YKL085W, strain MDH1, active compounds read low 1.01 | locus YKL160W, strain elf1, active compounds read low 1.02 | locus YKR001C, strain vps1, active compounds read low 1.02 | locus YKR026C, strain gcn3, active compounds read low 1.03 | locus YKR091W, strain srl3, active compounds read low 1.02 | locus YLL001W, strain dnm1, active compounds read low 1.02 | locus YLL026W, active compounds read low 1.01 | locus YLL041C, strain sdh2, active compounds read low 1.02 | locus YLR027C, strain aat2, active compounds read low 1.02 | locus YLR039C, strain RIC1, active compounds read low 1.02 | locus YLR058C, strain SHM2, active compounds read low 1.02 | locus YLR102C, strain apc9, active compounds read low 1.02 | locus YLR113W, strain HOG1, active compounds read low 1.05 | locus YLR221C, strain rsa3, active compounds read low 1 | locus YLR258W, strain gsy2, active compounds read low 1.02 | locus YLR262C, strain YPT6 (second series), active compounds read low 0.982 | locus YLR262C, strain YPT6, active compounds read low 1.05 | locus YLR268W, strain sec22, active compounds read low 1.03 | locus YLR320W, strain mms22, active compounds read low 1.01 | locus YLR330W, strain CHS5, active compounds read low 1.01 | locus YLR342W, strain FKS1 (second series), active compounds read low 0.98 | locus YLR342W, strain FKS1, active compounds read low 1.02 | locus YLR357W, strain rsc2, active compounds read low 1.03 | locus YLR370C, strain arc18, active compounds read low 1.02 | locus YLR371W, strain rom2, active compounds read low 1.02 | locus YLR384C, strain iki3, active compounds read low 1.02 | locus YLR418C, strain cdc73, active compounds read low 1.02 | locus YML016C, strain PPZ1, active compounds read low 1.01 | locus YML032C, strain rad52, active compounds read low 1.02 | locus YML120C, strain ndi1, active compounds read low 1.01 | locus YML124C, strain tub3, active compounds read low 1.03 | locus YMR058W, strain fet3, active compounds read low 1.03 | locus YMR078C, strain ctf18, active compounds read low 1.02 | locus YMR125W, strain sto1, active compounds read low 1.04 | locus YMR129W, active compounds read low 1.02 | locus YMR205C, strain PFK2, active compounds read low 1.01 | locus YMR223W, strain ubp8, active compounds read low 1.02 | locus YMR231W, strain pep5, active compounds read low 1.02 | locus YMR307W, strain GAS1, active compounds read low 0.927 | locus YNL067W, strain RPL9B, active compounds read low 1.04 | locus YNL071W, strain lat1, active compounds read low 1.02 | locus YNL153C, strain GIM3, active compounds read low 1.02 | locus YNL183C, strain NPR1, active compounds read low 1.01 | locus YNL209W, strain ssb2, active compounds read low 1.02 | locus YNL233W, strain BNI4, active compounds read low 1.02 | locus YNL248C, strain rpa49, active compounds read low 1.02 | locus YNL250W, strain rad50, active compounds read low 1.01 | locus YNL271C, strain bni1, active compounds read low 1.02 | locus YNL298W, strain CLA4, active compounds read low 1.03 | locus YNL307C, strain MCK1, active compounds read low 1.02 | locus YNL322C, strain KRE1 (second series), active compounds read low 1.01 | locus YNR049C, strain mso1, active compounds read low 1.03 | locus YNR052C, strain pop2, active compounds read low 1.02 | locus YOL006C, strain TOP1, active compounds read low 1.11 | locus YOL012C, strain htz1 1.35 | locus YOL147C, strain pex11, active compounds read low 1.02 | locus YOR001W, strain rrp6, active compounds read low 1.01 | locus YOR061W, strain CKA2, active compounds read low 1.01 | locus YOR069W, strain VPS5, active compounds read low 1.01 | locus YOR070C, strain gyp1, active compounds read low 1.03 | locus YOR080W, strain dia2, active compounds read low 1.03 | locus YOR083W, strain WHI5, active compounds read low 1.02 | locus YOR106W, strain vam3, active compounds read low 1.03 | locus YOR136W, strain idh2, active compounds read low 1.02 | locus YOR144C, strain elg1, active compounds read low 1.02 | locus YOR184W, strain ser1, active compounds read low 1.02 | locus YOR231W, strain MKK1, active compounds read low 1.02 | locus YOR265W, strain rbl2, active compounds read low 1.04 | locus YOR270C, strain vph1, active compounds read low 0.999 | locus YOR290C, strain snf2, active compounds read low 1.01 | locus YOR316C, strain cot1, active compounds read low 1.01 | locus YPL051W, strain arl3, active compounds read low 1.03 | locus YPL078C, strain atp4, active compounds read low 1.01 | locus YPL106C, strain sse1, active compounds read low 1 | locus YPL240C, strain hsp82, active compounds read low 1.02 | locus YPL256C, strain CLN2, active compounds read low 1.06 | locus YPR119W, strain clb2, active compounds read low 1.02 | locus YPR141C, strain kar3, active compounds read low 1.02 | locus YPR163C, strain tif3, active compounds read low 1.01 | locus YPR167C, strain met16, active compounds read low 1.03 | strain wtn01, active compounds read low 1
